Laboratory results as given in PubChem BioAssay (Tox21).
“And” between values parts separate entries of the source, which are not always exact repeats. Equal entries are not always repeated. Records with an inconclusive call do not appear. Entries that show only a call come without a potency. Some compounds were tested as several samples or in several runs, with calls that do not always agree. The source made the active and inactive calls. The call rests on the fitted dose curve; in most records, active means well fitted activation curve with a large enough effect in the repeat runs; inconclusive means weak or mixed curves; inactive means flat fitted curve, though single readings scatter.

Assay: A CellTox Green Cytotoxicity Assay to monitor cytotoxicity in HepG2 cells - 32 hour (AID 1224883); further: nearly all actives have a fitted effect of over 50% in size
Conditions: CellTox Green fluorescence; series mostly up to 76.8 µM
Description: National Center for Advancing Translational Sciences [NCATS]
NIH Chemical Genomics Center [NCGC]
U.S. Environmental Protection Agency [EPA]
National Institutes of Environmental Health Sciences [NIEHS]
National Toxicology Program [NTP]
Cell-based models are critical for drug discovery. Determining the natural cytotoxic effects resulting from test compounds is an essential research activity. A CellTox Green Cytotoxicity Assay to monitor cytotoxicity in real time of continues cell culture during 40 hours of the compound treatment was used to screen Tox21 10K library compounds in HepG2 cells. CellTox Green Cytotoxicity Assay is a nonlytic, homogeneous, biofluorescent method to measure cytotoxicity in cell culture after experimental manipulation. The assay system uses a proprietary asymmetric cyanine dye that is excluded from viable cells but preferentially stains the dead cell's DNA. […] Viable cells produce no appreciable increases in fluorescence. Therefore, the fluorescence signal produced by the binding interaction with dead cell DNA is proportional to cytotoxicity.
The mixture of HepG2 cell suspension and reagents were dispensed at 600cells/6 ul/well in 1536-well tissue culture treated black solid bottom plates using a Multidrop dispenser. After the assay plates were incubated at a 37 C/5% CO2 incubator for 5 hours, 23 nL of compounds dissolved in DMSO, positive and negative controls was transferred to the assay plate by a pintool work station. The plates were incubated at 37 C for 40 hours. The fluorescence intensity were measured at 0h, 8h, 16h, 24h, 32h and 40h time points using ViewLux plate reader during compound treatment.
Potency means the concentration at half of the fitted maximal effect.

| Structure (SMILES) | Potency | cytotoxicity increase |
| --- | --- | --- |
| Cc1nc2c([nH]1)c(=O)n(C)c(=O)n2Cc1ccco1 | inactive | – |
| CCCN1CCCC[C@H]1C(=O)Nc1c(C)cccc1C | inactive | – |
| O=c1n(CCO)c(=O)n(CCO)c(=O)n1CCO | inactive and 38.9 µM (active) | – |
| O=Cc1cccc([N+](=O)[O-])c1 | inactive | – |
| CC(C)NCC(O)c1ccc(NS(C)(=O)=O)cc1 (stereo not given) | inactive | – |
| Cn1c(N)c(N=O)c(=O)n(C)c1=O | inactive | – |
| NC(=O)c1cn(Cc2c(F)cccc2F)nn1 | inactive | – |
| COC(=O)C1=C(C)NC(C)=C(C(=O)OC)C1c1ccccc1[N+](=O)[O-] | inactive | – |
| CN(C)CCCNCCCN(C)C | inactive | – |
| CCCCCCCCCCCC | inactive | – |
| CC(=O)N(CC(O)CO)c1c(I)c(C(=O)NCCO)c(I)c(C(=O)NCC(O)CO)c1I (stereo not given) | inactive | – |
| CC(C)(O)C(=O)c1ccccc1 | inactive | – |
| COc1ccc2c(c1)c(CC(=O)OCC(=O)O)c(C)n2C(=O)c1ccc(Cl)cc1 | inactive | – |
| CCOC(=O)CC(C)=O | inactive | – |
| CCCC(=O)O[C@]1(C(=O)CO)CC[C@H]2[C@@H]3CCC4=CC(=O)CC[C@]4(C)[C@H]3[C@@H](O)C[C@@]21C | inactive | – |
| c1cnc(N2CCN(Cc3ccc4c(c3)OCO4)CC2)nc1 | inactive | – |
| CC(C[N+](C)(C)C)OC(N)=O (stereo not given) | inactive | – |
| Nc1c2c(nc3ccccc13)CCCC2O (stereo not given) | inactive | – |
| CC(=O)OCC(=O)[C@@]1(O)CCC2C3CCC4=CC(=O)CC[C@]4(C)C3[C@@H](O)C[C@@]21C (stereo not given in full) | inactive | – |
| CCCCCCCCCCCCCC=O | – | 1.86% [at 6.97 µM] (inactive) |

| Structure (SMILES) | Potency | cytotoxicity increase |
| --- | --- | --- |
| COCCc1ccc(OCC(O)CNC(C)C)cc1 (stereo not given) | inactive | – |
| CN1CCC(=C2c3ccccc3CC(=O)c3sccc32)CC1 | inactive | – |
| COc1nc(N)nc2c1ncn2[C@@H]1O[C@H](CO)[C@@H](O)[C@@H]1O | inactive | – |
| Nc1ccc(S(=O)(=O)Nc2ccnn2-c2ccccc2)cc1 | – | 3.28% [at 15.8 µM] (inactive) |
| NC(=O)COCCN1CCN(C(c2ccccc2)c2ccc(Cl)cc2)CC1 (stereo not given) | inactive | – |
| CC(NC(CCc1ccccc1)C(=O)O)C(=O)N1C(=O)N(C)CC1C(=O)O (stereo not given) | inactive | – |
| CCOC(=O)c1c(C)n(C)c2ccc(O)cc12 | inactive | – |
| C1OCOCO1 | inactive | – |
| O=C(c1ccccc1)C1CCCCC1 | 49 µM (active) | – |
| CC1(C)CO[C@@H](CC(=O)O)CN1 | inactive | – |
| COc1ccc2c(c1)CCCC2=O | inactive | – |
| OCCCC1CCCCC1 | inactive | – |
| CN(C)CCCN1c2ccccc2CCc2ccc(Cl)cc21 | 34.7 µM (active) and 23.9 µM (active) | – |
| Cc1ccc(Cl)cc1Cl | inactive | – |
| C/C=C(\C)C#N | inactive | – |
| Cc1ccc(C#N)cc1 | inactive | – |
| COC(C)(C)CCCC(C)CC=O (stereo not given) | inactive | – |
| O=S(O)CO | inactive | – |
| C=CCOCC(CC)(CO)COCC=C | inactive | – |
| NS(=O)(=O)c1cc(C(=O)NN2C[C@H]3[C@H]4CCC(C4)[C@H]3C2)ccc1Cl | inactive | – |
